Experimental findings from PMC6792352, “Limited Chemical Structural Diversity Found to Modulate Thyroid Hormone Receptor in the Tox21 Chemical Library” (Environmental Health Perspectives, 2019) are described below.

Counter-ions that a name gives are not always drawn.

For orientation: AC50 means the midpoint of the concentration-response curve, whichever way the signal moves.

The experiment has as its system thyroid hormone receptor (endogenous TRα and TRβ). Also noted: species or system GH3-TRE-Luc (rat pituitary); GH3-TRE-Luc luciferase reporter, antagonist mode against 1 nM T3, loss of signal, qHTS. The settings on record: read-out: Average AC50 (uM) GH3-TRE-Antag, antagonist mode, 1 nM T3, no GH3 cytotoxicity hit, Average AC50 (uM) GH3-TRE-Antag, 24 h.
Consider `CCCCCCn1cc[n+](C)c1` [1-Hexyl-3-methylimidazolium tetrafluoroborate], for which the AC50 turned out to be 56.1 µM.

With `CCCCCCn1cc[n+](C)c1` [1-Hexyl-3-methylimidazolium trifluoromethanesulfonate], the AC50 worked out at 52.5 µM.

On to `CCCCCCCCCCCCOS(=O)(=O)O` [Sodium dodecyl sulfate], for which the AC50 was more than 50 µM.
